Hit rate of the full screen: of about 5,500 compounds, about 2,000 (36%) were called active. Inconclusive results (about 18%) are left out. Rule as the data show it: active = normalized growth mostly below about 0.91 (no sharp cut-off); inconclusive = no clear call, values can overlap the other calls; inactive = mostly above about 0.92. Some of the results follow.
Experiment: chemical genetic growth profiling, strain panel (AID 1159580);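 also: tested at 20 µM; growth read once vehicle control cultures reached saturation at 30 °C; 1 = growth at the plate median or of vehicle wells; lower values mean less growth of the strain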
Conditions: growth OD

Measured: normalized growth

C=CC1=C(C(=O)O)N2C(=O)[C@@H](NC(=O)/C(=N/O)c3csc(N)n3)[C@H]2SC1
inactive: S. cerevisiae deletion strains, locus YJR066W, strain TOR1, hits give low values 0.95 | S. cerevisiae deletion strains, locus YJR075W, strain HOC1, hits give low values 1.01 | S. cerevisiae deletion strains, locus YKL009W, strain mrt4, hits give low values 0.995 | S. cerevisiae deletion strains, locus YKL068W, hits give low values 1 | S. cerevisiae deletion strains, locus YKL085W, strain MDH1 (second series), hits give low values 0.989 | S. cerevisiae deletion strains, locus YKL085W, strain MDH1, hits give low values 0.989 | S. cerevisiae deletion strains, locus YKL160W, strain elf1, hits give low values 1.02 | S. cerevisiae deletion strains, locus YKL190W, strain CNB1, hits give low values 1.02 | S. cerevisiae deletion strains, locus YKR001C, strain vps1, hits give low values 0.979 | S. cerevisiae deletion strains, locus YKR026C, strain gcn3, hits give low values 1.03 | S. cerevisiae deletion strains, locus YKR091W, strain srl3, hits give low values 1.02 | S. cerevisiae deletion strains, locus YLL001W, strain dnm1, hits give low values 1.02 | S. cerevisiae deletion strains, locus YLL026W, hits give low values 1.03 | S. cerevisiae deletion strains, locus YLL041C, strain sdh2, hits give low values 1.02 | S. cerevisiae deletion strains, locus YLR027C, strain aat2, hits give low values 1.02 | S. cerevisiae deletion strains, locus YLR039C, strain RIC1, hits give low values 1.04 | S. cerevisiae deletion strains, locus YLR058C, strain SHM2, hits give low values 0.996 | S. cerevisiae deletion strains, locus YLR102C, strain apc9, hits give low values 0.997 | S. cerevisiae deletion strains, locus YLR113W, strain HOG1, hits give low values 1.02 | S. cerevisiae deletion strains, locus YLR221C, strain rsa3, hits give low values 1.04 | S. cerevisiae deletion strains, locus YLR258W, strain gsy2, hits give low values 1.02 | S. cerevisiae deletion strains, locus YLR262C, strain YPT6 (second series), hits give low values 1.04 | S. cerevisiae deletion strains, locus YLR262C, strain YPT6, hits give low values 1.02 | S. cerevisiae deletion strains, locus YLR268W, strain sec22, hits give low values 1 | S. cerevisiae deletion strains, locus YLR320W, strain mms22, hits give low values 1.02 | S. cerevisiae deletion strains, locus YLR330W, strain CHS5, hits give low values 0.992 | S. cerevisiae deletion strains, locus YLR342W, strain FKS1 (second series), hits give low values 1.02 | S. cerevisiae deletion strains, locus YLR342W, strain FKS1, hits give low values 1.03 | S. cerevisiae deletion strains, locus YLR357W, strain rsc2, hits give low values 1.02 | S. cerevisiae deletion strains, locus YLR370C, strain arc18, hits give low values 1.02 | S. cerevisiae deletion strains, locus YLR371W, strain rom2, hits give low values 0.994 | S. cerevisiae deletion strains, locus YLR384C, strain iki3, hits give low values 1.02 | S. cerevisiae deletion strains, locus YLR418C, strain cdc73, hits give low values 0.998 | S. cerevisiae deletion strains, locus YML016C, strain PPZ1, hits give low values 0.987 | S. cerevisiae deletion strains, locus YML032C, strain rad52, hits give low values 1 | S. cerevisiae deletion strains, locus YML120C, strain ndi1, hits give low values 1.02 | S. cerevisiae deletion strains, locus YML124C, strain tub3, hits give low values 0.993 | S. cerevisiae deletion strains, locus YMR058W, strain fet3, hits give low values 1.01 | S. cerevisiae deletion strains, locus YMR078C, strain ctf18, hits give low values 0.989 | S. cerevisiae deletion strains, locus YMR125W, strain sto1, hits give low values 1.03 | S. cerevisiae deletion strains, locus YMR129W, hits give low values 1.01 | S. cerevisiae deletion strains, locus YMR205C, strain PFK2, hits give low values 1.03 | S. cerevisiae deletion strains, locus YMR223W, strain ubp8, hits give low values 0.994 | S. cerevisiae deletion strains, locus YMR231W, strain pep5, hits give low values 1.02 | S. cerevisiae deletion strains, locus YMR263W, strain SAP30, hits give low values 1.04 | S. cerevisiae deletion strains, locus YMR307W, strain GAS1, hits give low values 1.05 | S. cerevisiae deletion strains, locus YNL067W, strain RPL9B, hits give low values 1.08 | S. cerevisiae deletion strains, locus YNL071W, strain lat1, hits give low values 1.02 | S. cerevisiae deletion strains, locus YNL128W, strain TEP1, hits give low values 1.02 | S. cerevisiae deletion strains, locus YNL153C, strain GIM3, hits give low values 1 | S. cerevisiae deletion strains, locus YNL183C, strain NPR1, hits give low values 0.956 | S. cerevisiae deletion strains, locus YNL209W, strain ssb2, hits give low values 1.01 | S. cerevisiae deletion strains, locus YNL233W, strain BNI4, hits give low values 1 | S. cerevisiae deletion strains, locus YNL248C, strain rpa49, hits give low values 1.04 | S. cerevisiae deletion strains, locus YNL250W, strain rad50, hits give low values 0.99 | S. cerevisiae deletion strains, locus YNL271C, strain bni1, hits give low values 0.99 | S. cerevisiae deletion strains, locus YNL298W, strain CLA4, hits give low values 0.982 | S. cerevisiae deletion strains, locus YNL307C, strain MCK1, hits give low values 1.01 | S. cerevisiae deletion strains, locus YNL322C, strain KRE1 (second series), hits give low values 1.04 | S. cerevisiae deletion strains, locus YNL322C, strain KRE1, hits give low values 1 | S. cerevisiae deletion strains, locus YNR049C, strain mso1, hits give low values 1.02 | S. cerevisiae deletion strains, locus YNR052C, strain pop2, hits give low values 1 | S. cerevisiae deletion strains, locus YOL006C, strain TOP1, hits give low values 0.995 | S. cerevisiae deletion strains, locus YOL012C, strain htz1 1.75 | S. cerevisiae deletion strains, locus YOR001W, strain rrp6, hits give low values 1.03 | S. cerevisiae deletion strains, locus YOR061W, strain CKA2, hits give low values 0.994 | S. cerevisiae deletion strains, locus YOR069W, strain VPS5, hits give low values 0.998 | S. cerevisiae deletion strains, locus YOR070C, strain gyp1, hits give low values 1.01 | S. cerevisiae deletion strains, locus YOR080W, strain dia2, hits give low values 1.04 | S. cerevisiae deletion strains, locus YOR083W, strain WHI5, hits give low values 1.02 | S. cerevisiae deletion strains, locus YOR106W, strain vam3, hits give low values 1.03 | S. cerevisiae deletion strains, locus YOR136W, strain idh2, hits give low values 0.988 | S. cerevisiae deletion strains, locus YOR144C, strain elg1, hits give low values 0.979 | S. cerevisiae deletion strains, locus YOR184W, strain ser1, hits give low values 0.993 | S. cerevisiae deletion strains, locus YOR231W, strain MKK1, hits give low values 0.978 | S. cerevisiae deletion strains, locus YOR265W, strain rbl2, hits give low values 1.02 | S. cerevisiae deletion strains, locus YOR270C, strain vph1, hits give low values 1.03 | S. cerevisiae deletion strains, locus YOR290C, strain snf2, hits give low values 1.01 | S. cerevisiae deletion strains, locus YOR316C, strain cot1, hits give low values 0.994 | S. cerevisiae deletion strains, locus YPL051W, strain arl3, hits give low values 1.03 | S. cerevisiae deletion strains, locus YPL055C, strain LGE1, hits give low values 1.03 | S. cerevisiae deletion strains, locus YPL078C, strain atp4, hits give low values 1.02 | S. cerevisiae deletion strains, locus YPL106C, strain sse1, hits give low values 1.04 | S. cerevisiae deletion strains, locus YPL240C, strain hsp82, hits give low values 1.03 | S. cerevisiae deletion strains, locus YPL241C, strain CIN2, hits give low values 1.01 | S. cerevisiae deletion strains, locus YPL256C, strain CLN2, hits give low values 0.957 | S. cerevisiae deletion strains, locus YPR141C, strain kar3, hits give low values 0.984 | S. cerevisiae deletion strains, locus YPR163C, strain tif3, hits give low values 0.991 | S. cerevisiae deletion strains, locus YPR167C, strain met16, hits give low values 0.994 | S. cerevisiae deletion strains, strain wtn01, hits give low values 0.993 | S. cerevisiae strains, strain wild type, hits give low values 1.03
